# Measurements reported in PubChem BioAssay (Tox21).
# Results filed as inconclusive are left out. Entries that show only a call come without a potency. Unmarked numbers belong to inactive results. Activity calls are given as the source filed them. Unless noted, calls come from the whole dose curve; as a rule, active = well fitted curve in the direction sought with a large enough effect in the repeat runs; inconclusive = weak or mixed curves; inactive = no such curve, though single readings can be large; an effect the other way counts as inactive or inconclusive.
# What was measured:
# [1] = qHTS assay to identify small molecule antagonists of the vitamin D receptor (VDR) signaling pathway - cell viability counter screen (AID 743225); note: nearly all actives have a fitted effect of over 50% in size
# Summary of the method: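 Cytotoxicity counter screen read by CellTiter-Glo luminescence (30 min, room temperature) in the same wells as the VDR-bla antagonist readout. HEK 293T VDR-UAS-bla cells had 16 h at 37C with compound and 3 nM (final) 1-alpha,25-dihydroxyvitamin D3, then 2 h with FRET substrate.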
# [2] = qHTS assay to identify small molecule agonists of the NFkB signaling pathway - cell viability counter screen (AID 1159515; calls by dose curve; note: series mostly up to about 61 µM; nearly all actives have a fitted effect of over 55% in size)
# Summary of the method: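 Tox21 library compounds were tested for cytotoxicity against NFkB-bla ME-180 cells during a 5 hr exposure at 37 C. CellTiter-Glo luminescence served as the viability read-out.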
# [3] = qHTS assay to identify small molecule agonists of the endoplasmic reticulum stress response signaling pathway (AID 1159516; active = well fitted activation curve with a large enough effect in the signal ratio in the repeat runs, not every such curve was filed as active; the % refers to the signal ratio; note: potency is the fitted concentration of half-maximal effect)
# Summary of the method: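 Fluorescence at 460 and 530 nm (405 nm excitation) reports beta-lactamase from an ER stress response element in HeLa cells treated 5 hr at 37 C.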
# [4] = qHTS assay to identify small molecule agonists of the endoplasmic reticulum stress response signaling pathway - cell viability counter screen (AID 1159517; calls by dose curve; note: series mostly up to about 61 µM; nearly all actives have a fitted effect of over 50% in size)
# Summary of the method: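 ESRE-bla HeLa cells (1,500/well) were plated overnight at 37 C and exposed to compounds for 5 hr. After the 2 hr beta-lactamase substrate read, CellTiter-Glo went into the same wells, and luminescence was read after 30 min at room temperature.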
# [5] = qHTS assay to identify small molecule antagonists of the retinoid-related orphan receptor gamma (ROR-gamma) signaling pathway - cell viability counter screen (AID 1159520); note: nearly all actives have a fitted effect of over 50% in size
# Summary of the method: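 Cytotoxicity was read from cellular ATP (CellTiter-Glo luminescence) after 16 hr at 37 C with 1 uM doxycycline induction. The inducer was added 2 hr after compound transfer to Tet-on ROR gamma CHO cells.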
# [6] = qHTS assay to identify small molecule agonists of the AP-1 signaling pathway - cell viability counter screen (AID 1159525; calls by dose curve; note: nearly all actives have a fitted effect of over 55% in size)
# Summary of the method: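 Intracellular ATP by Cell Titer Glo luminescence (30 min, RT) in the same ME-180 AP-1-bla wells after the 5 h compound exposure at 37 °C. Normalised to tetra n-octyl ammonium bromide and DMSO controls.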
# [7] = qHTS assay to identify small molecule agonists of the AP-1 signaling pathway (AID 1159526; calls by dose curve)
# [8] = target: Retinoic acid receptor RXR-alpha (Homo sapiens) (UniProt P19793); assay: qHTS assay to identify small molecule agonists of the RXR signaling pathway (AID 1159527; calls by dose curve; note: nearly all actives have a fitted effect of over 35% in size)
# Summary of the method: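 Agonist-mode beta-lactamase reporter assay: HEK 293T RXR-alpha-UAS-bla cells treated 16 hr at 37 C with compounds, 9-cis retinoic acid as positive control. LiveBLAzer FRET substrate, 405 nm excitation, 460/530 nm emission.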
# [9] = qHTS assay to identify small molecule agonists of the RXR signaling pathway - cell viability counter screen (AID 1159529); note: nearly all actives have a fitted effect of over 50% in size; note: potency is the fitted concentration of half-maximal effect; for activity change, negative = cytotoxicity: series mostly up to about 77 µM
# Summary of the method: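 CellTiter-Glo luminescence gave viability in the wells also read for beta-lactamase. Cells (RXR-alpha-UAS-bla HEK 293T, 2% charcoal-stripped FBS medium) had 5 hr plating, then 16 hr compound exposure at 37 C; tetraoctyl ammonium bromide served as positive control.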
# [10] = qHTS assay to identify small molecule antagonists of the retinoid acid receptor (RAR) signaling pathway - cell viability counter screen (AID 1159551); note: nearly all actives have a fitted effect of over 35% in size
# Summary of the method: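 In this counter screen, the RARE-luciferase line C3RL4 was exposed for 6 h at 37 C and 5% CO2 to compounds with retinol at 1 uM final. Cellular ATP, read by luminescence, served as the viability measure.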
# [11] = qHTS assay to identify small molecule antagonists of the retinoic acid receptor (RAR) signaling pathway (AID 1159552; note: nearly all actives have a fitted effect of over 50% in size)
# Summary of the method: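 Luminescent RARE reporter read-out in C3RL4 cells: 6 hr co-treatment at 37 C of test compounds with retinol at 1 uM final. Cells plated overnight beforehand; luciferase reagent incubated 30 min at room temperature before reading.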
# [12] = qHTS assay to identify small molecule antagonists of the estrogen related receptor (ERR) signaling pathway from Tox21 library - cell viability counter screen (AID 1224834); note: nearly all actives have a fitted effect of over 30% in size
# Summary of the method: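 Counter screen run in ERR cells (2,000 cells/well): cells pre-incubated 6 h, then treated with compounds for 17.5 h at 37 C. Fluorescence was read 30 min after CellTiter-Fluor addition.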
# [13] = qHTS assay to identify small molecule agonists of the retinoic acid receptor (RAR) signaling pathway (AID 1159553)
# Summary of the method: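 In this cell-based screen, 1,000 C3RL4 cells per well were cultured overnight, dosed with test chemicals in DMSO for 6 hr, and assessed for RARE luciferase luminescence.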
# [14] = qHTS assay to identify small molecule antagonists of the estrogen related receptor (ERR) signaling pathway - cell viability counter screen (AID 1224818); note: series mostly up to about 46 µM
# Summary of the method: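 Viability of ERR cells, CellTiter-Fluor fluorescence; 17.5 h compound exposure at 37 C, DMSO vehicle; 30 min reagent incubation at 37 C/5% CO2.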
# [15] = qHTS assay to identify small molecule antagonists of the estrogen related receptor (ERR) signaling pathway (AID 1224819)
# Summary of the method: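 Seed ERR cells 2,000/well; rest 6 h at 37 C/5% CO2; pin compounds in DMSO; incubate 18 h at 37 C; add One-Glo; wait 30 min at room temperature; measure luminescence.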
# [16] = qHTS assay to identify small molecule agonists of the estrogen related receptor (ERR) signaling pathway (AID 1224820)
# Summary of the method: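 An ERR cell line provided by NTP was seeded at 2,000 cells per well and allowed to settle for 6 h before compounds in DMSO were added. After 18 h at 37 C, luciferase activity was measured by One-Glo luminescence.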
# [17] = tested on: estrogen-related receptor alpha (ERRalpha) with PGC-1alpha coactivator, human; assay: qHTS assay to identify small molecule antagonists of the estrogen related receptor signaling pathway with the pleiotropic PPARgamma coactivator (PGC) (AID 1224821; calls by dose curve)
# Summary of the method: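 A PGC/ERR cell line supplied by NTP is seeded, allowed 6 h at 37 C, and treated with test compounds in DMSO for 18 h. Signal is then measured as luciferase luminescence using One-Glo.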
# [18] = qHTS assay to identify small molecule antagonists of the estrogen related receptor signaling pathway with the pleiotropic PPARgamma coactivator (PGC) cell viability counter screen (AID 1224822; note: series mostly up to about 46 µM)
# Summary of the method: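 17.5 h compound treatment of PGC/ERR cells at 37 C; readout CellTiter-Fluor fluorescence; run alongside the PGC/ERR antagonist screen to flag cytotoxic compounds.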
# [19] = qHTS assay to identify small molecule agonists of the estrogen related receptor signaling pathway with the pleiotropic PPARgamma coactivator (PGC) (AID 1224823)
# Summary of the method: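 Compounds dissolved in DMSO are added by pin tool to PGC/ERR cells that have settled for 6 h, and incubation continues 18 h at 37 C. Reporter output is measured as One-Glo luminescence.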
# Retinoic acid receptor RXR-alpha (Homo sapiens), sequence (P19793 whole entry, looked up): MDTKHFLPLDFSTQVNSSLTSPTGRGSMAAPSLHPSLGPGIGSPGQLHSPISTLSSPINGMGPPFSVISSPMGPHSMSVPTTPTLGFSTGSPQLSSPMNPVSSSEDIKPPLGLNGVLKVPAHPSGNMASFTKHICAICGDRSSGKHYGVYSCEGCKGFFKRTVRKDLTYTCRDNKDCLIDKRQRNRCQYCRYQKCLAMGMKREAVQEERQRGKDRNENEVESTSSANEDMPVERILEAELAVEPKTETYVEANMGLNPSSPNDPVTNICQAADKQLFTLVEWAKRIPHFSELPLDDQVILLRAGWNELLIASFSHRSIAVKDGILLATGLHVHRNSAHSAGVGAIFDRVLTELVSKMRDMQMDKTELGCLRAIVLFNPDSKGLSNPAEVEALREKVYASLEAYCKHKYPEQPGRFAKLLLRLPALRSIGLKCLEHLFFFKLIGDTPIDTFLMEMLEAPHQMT
smiles,measurement,setting,value
O=C1CCC(=O)O1,Potency,[1],inactive
same,Potency,[2],inactive
same,Potency,[3],inactive
same,Potency,[4],inactive
same,Potency,[5],inactive
same,Potency,[6],inactive
same,Potency,[7],inactive
same,Potency,[8],inactive
same,Potency,[9],inactive
same,Potency,[10],inactive
same,Potency,[11],inactive
same,Potency,[12],inactive
Nc1cccc([N+](=O)[O-])c1,Potency,[1],inactive
same,Potency,[2],inactive
same,Potency,[3],inactive
same,Potency,[4],inactive
same,Potency,[5],inactive
same,Potency,[6],inactive
same,Potency,[7],inactive
same,Potency,[8],inactive
same,Potency,[9],inactive
same,Potency,[10],inactive
same,Potency,[13],inactive
same,Potency,[12],inactive
COCCCN1CCC(NC(=O)c2cc(Cl)c(N)c3c2OCC3)CC1,Potency,[1],inactive
same,Potency,[2],inactive
same,Potency,[3],inactive
same,Potency,[4],inactive
same,Potency,[5],inactive
same,Potency,[6],inactive
same,Potency,[7],inactive
same,Potency,[8],inactive
same,Potency,[9],inactive
same,Potency,[10],inactive
same,Potency,[11],inactive
same,Potency,[12],inactive
CC(C)(CO)[N+](=O)[O-],Potency,[1],inactive
same,Potency,[2],inactive
same,Potency,[3],inactive
same,Potency,[4],inactive
same,Potency,[5],inactive
same,Potency,[6],inactive
same,Potency,[7],inactive
same,Potency,[8],inactive
same,Potency,[9],inactive
same,Potency,[10],inactive
same,Potency,[12],inactive
c1cc(CCCc2ccncc2)ccn1,Potency,[1],inactive
same,Potency,[2],inactive
same,Potency,[3],inactive
same,Potency,[4],inactive
same,Potency,[5],inactive
same,Potency,[6],inactive
same,Potency,[7],inactive
same,Potency,[8],inactive
same,Potency,[9],inactive
same,Potency,[10],inactive
same,Potency,[12],inactive
CN1Cc2cc(C(=O)N3CCC(C4CCNCC4)CC3)ccc2NC(CC(=O)O)C1=O (stereo not drawn),Potency,[1],inactive
same,Potency,[2],inactive
same,Potency,[3],inactive
same,Potency,[4],inactive
same,Potency,[5],inactive
same,Potency,[6],inactive
same,Potency,[7],inactive
same,Potency,[8],inactive
same,Potency,[9],inactive
same,Potency,[10],inactive
same,Potency,[12],inactive
CCCCCCCCO[C@@H]1O[C@H](CO)[C@@H](O)[C@H](O)[C@H]1O,Potency,[1],inactive
same,Potency,[2],inactive
same,Potency,[3],inactive
same,Potency,[4],inactive
same,Potency,[5],inactive
same,Potency,[6],inactive
same,Potency,[7],inactive
same,Potency,[8],inactive
same,Potency,[9],inactive
same,Potency,[10],inactive
same,Potency,[11],inactive
same,Potency,[12],inactive
COCC(C)OC(C)=O (stereo not drawn),Potency,[1],inactive
same,Potency,[2],inactive
same,Potency,[3],inactive
same,Potency,[4],inactive
same,Potency,[5],inactive
same,Potency,[6],inactive
same,Potency,[7],inactive
same,Potency,[8],inactive
same,Potency,[9],inactive
same,Potency,[10],inactive
same,Potency,[11],inactive
same,Potency,[12],inactive
CCCn1cnc2c1c(=O)n(CCCCC(C)=O)c(=O)n2C,Potency,[1],inactive
same,Potency,[2],inactive
same,Potency,[3],inactive
same,Potency,[4],inactive
same,Potency,[5],inactive
same,Potency,[6],inactive
same,Potency,[7],inactive
same,Potency,[8],inactive
same,Potency,[9],inactive
same,Potency,[10],inactive
same,outcome,[14],inactive
same,Potency,[15],inactive
same,outcome,[16],inactive
same,Potency,[17],inactive
same,outcome,[18],inactive
same,outcome,[19],inactive
same,Potency,[12],inactive
O=C(O)CNCC(=O)O,"viability change, negative = cytotoxic",[1],-0.385% [at 6.95 µM]
same,"activity, negative = cytotoxic",[2],11.1% [at 6.95 µM]
same,activation,[3],-0.0292% [at 6.95 µM]
same,"activity change, negative = cytotoxicity",[4],-2.31% [at 6.95 µM]
same,"activity, negative = cytotoxicity",[5],0.267% [at 8.39 µM]
same,"viability change, negative = cytotoxic",[6],2.06% [at 6.97 µM]
same,activation,[7],-4.84% [at 6.97 µM]
same,activation,[8],1.94% [at 6.98 µM]
same,"activity change, negative = cytotoxicity",[9],3.65% [at 6.97 µM]
same,"activity change, negative = cytotoxicity",[10],-1.04% [at 8.39 µM]
same,"viability change, negative = cytotoxic",[12],2.9% [at 8.39 µM]
Brc1c2ccccc2cc2ccccc12,Potency,[1],inactive
same,Potency,[2],inactive
same,Potency,[3],49.5 µM (active)
same,Potency,[4],inactive
same,Potency,[5],inactive
same,Potency,[6],inactive
same,Potency,[7],inactive
same,Potency,[8],inactive
same,Potency,[9],35 µM (active)
same,Potency,[10],inactive
same,Potency,[12],inactive
CC(C)(C)OCC1CO1 (stereo not drawn),Potency,[1],inactive
same,Potency,[2],inactive
same,Potency,[3],inactive
same,Potency,[4],inactive
same,Potency,[5],inactive
same,Potency,[6],inactive
same,Potency,[7],inactive
same,Potency,[8],inactive
same,Potency,[9],inactive
same,Potency,[10],inactive
same,Potency,[12],inactive
Nc1ccc([N+](=O)[O-])c(C(F)(F)F)c1,Potency,[1],inactive
same,Potency,[2],inactive
same,Potency,[3],inactive
same,Potency,[4],inactive
same,Potency,[5],inactive
same,Potency,[6],inactive
same,Potency,[7],inactive
same,Potency,[8],inactive
same,Potency,[9],inactive
same,Potency,[10],inactive
same,Potency,[11],inactive
same,Potency,[12],inactive
N=c1ccn2c(n1)O[C@H]1[C@H](O)[C@@H](CO)O[C@H]12,Potency,[2],inactive
same,Potency,[3],inactive
same,Potency,[4],inactive
same,Potency,[5],inactive
same,Potency,[6],inactive
same,Potency,[7],inactive
same,Potency,[8],inactive
same,Potency,[9],inactive
same,Potency,[10],inactive
same,Potency,[12],inactive
CC[N+](C)(CC)CCOC(=O)C(O)(c1ccccc1)C1CCCCC1 (stereo not drawn),Potency,[1],inactive
same,Potency,[2],inactive
same,Potency,[3],inactive
same,Potency,[4],inactive
same,Potency,[5],inactive
same,Potency,[6],inactive
same,Potency,[7],inactive
same,Potency,[8],inactive
same,Potency,[9],inactive
same,Potency,[10],inactive
same,Potency,[13],inactive
same,Potency,[12],inactive
COC(C)OC,Potency,[1],inactive
same,Potency,[2],inactive
same,Potency,[3],inactive
same,Potency,[4],inactive
same,Potency,[5],inactive
same,Potency,[6],inactive
same,Potency,[7],inactive
same,Potency,[8],inactive
same,Potency,[9],inactive
same,Potency,[10],inactive
same,Potency,[11],inactive
same,Potency,[12],inactive
CCCCO,Potency,[1],inactive
same,Potency,[2],inactive
same,Potency,[3],inactive
same,Potency,[4],inactive
same,Potency,[5],inactive
same,Potency,[6],inactive
same,Potency,[7],inactive
same,Potency,[8],inactive
same,Potency,[9],inactive
same,Potency,[10],inactive
same,Potency,[12],inactive
CCCCCCCCCOS(=O)(=O)O,Potency,[1],inactive
same,Potency,[2],inactive
same,Potency,[3],inactive
same,Potency,[4],inactive
same,Potency,[5],inactive
same,Potency,[6],inactive
same,Potency,[7],inactive
same,Potency,[8],inactive
same,Potency,[9],inactive
same,Potency,[10],inactive
same,Potency,[12],inactive
CCCCCCCN,Potency,[1],inactive
same,Potency,[2],inactive
same,Potency,[3],inactive
same,Potency,[4],inactive
same,Potency,[5],inactive
same,Potency,[6],inactive
same,Potency,[7],inactive
same,Potency,[8],inactive
same,Potency,[9],inactive
same,Potency,[10],inactive
same,Potency,[12],inactive
O=C1OC(CN2CCOCC2)CN1/N=C/c1ccc([N+](=O)[O-])o1 (stereo not drawn),Potency,[1],inactive
same,Potency,[2],inactive
same,Potency,[3],inactive
same,Potency,[4],inactive
same,Potency,[5],inactive
same,Potency,[6],inactive
same,Potency,[7],inactive
same,Potency,[8],inactive
same,Potency,[9],inactive
same,Potency,[10],inactive
same,Potency,[13],inactive
